HT1080-NT tox: qHTS for induction of synthetic lethality in tumor cells producing 2HG: qHTS for the HT-1080-NT fibrosarcoma cell line; HT-1080-NT fibrosarcoma viability, CellTiter-Glo ATP luminescence, 48 h; Potency, µM (titrated, usually from 46.1 µM), for the others: at the top dose activity, negative = less viability, most hits filed as cytotoxic; actives 1.6% (n = 360,000); AID 686970, 2013;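 note: NT is the 2HG producing partner of a matched IDH1 knockdown line; 0% = DMSO-treated cells and -100% = media-only wells without cells; nearly all actives have a fitted effect of over 55% in size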
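Fibrosarcoma NT cells, 750 per well in 5% FBS RPMI, were exposed to compound for 48 hours. Viability: CellTiter-Glo luminescence.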
TDP1 cell CPT: qHTS for Inhibitors of human tyrosyl-DNA phosphodiesterase 1 (TDP1): qHTS in cells in presence of CPT | chicken DT40 Tdp1-/-;hTDP1 cells + 20 nM CPT, ATP luminescence, 48 h | actives 12% (n = 420,000) | AID 686979, 2013 | Potency, µM (titrated, usually from 46.2 µM), for the others: at the highest dose activity change, negative = growth inhibition, actives largely listed as inhibitors; note: nearly all actives have a fitted effect of over 55% in size
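Chicken DT40 Tdp1-/- cells complemented with human TDP1, 400 cells/well, exposed to compounds plus 20 nM camptothecin for at least 48 h at 37 C; viability read as ATP content by CellTiter-Glo luminescence.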
DT40 TDP1 no CPT: qHTS for Inhibitors of human tyrosyl-DNA phosphodiesterase 1 (TDP1): qHTS in cells in absence of CPT; Potency, µM (series often up to 46.2 µM), for inactives: at the highest dose activity change, negative = growth inhibition, most hits filed as inhibitors; DT40 Tdp1-/- hTDP1 cells, no CPT, ATP luminescence, 48 h; actives 15% (n = 420,000); AID 686978, 2013; note: nearly all actives have a fitted effect of over 55% in size
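Chicken DT40 Tdp1-/- cells stably complemented with human TDP1 were seeded at 400 cells/well with DMSO in place of 20 nM camptothecin. After compound pinning, cells grew at least 48 hr at 37 °C; viability read by CellTiter-Glo luminescence.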
KB-3-1 cytotox: qHTS assay for MDR1-selective chemotherapeutics: Primary screen using the parental adenocarcinoma cell KB-3-1. actives 1.4% (n = 400,000). KB-3-1 viability, CellTiter-Glo ATP luminescence, 72 h. AID 1347075, 2019. Potency, µM (titrated, usually from 46.1 µM), actives largely listed as cytotoxic; note: nearly all actives have a fitted effect of over 60% in size
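Here the drug-naive KB-3-1 line serves as comparator for MDR sub-line selectivity; cells received compound titrations, 72 h at 37 °C, then CellTiter-Glo readout.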
KB-V1 MDR tox: qHTS assay for MDR1-selective chemotherapeutics: Primary screen using the drug-selected MDR subline cells KB-V1. Potency, µM (top dose mostly 46.1 µM), most hits filed as cytotoxic. actives 3.4% (n = 400,000). KB-V1 MDR cells viability, CellTiter-Glo, 72 h; note: nearly all actives have a fitted effect of over 60% in size
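qHTS viability screen in drug-selected KB-V1 MDR cells: 72 h compound treatment at 37 degrees C, ATP luminescence end point.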
HT1080 IDH1KD tx: qHTS for induction of synthetic lethality in tumor cells producing 2HG: qHTS for the HT-1080-IDH1KD cell line; HT-1080 IDH1 knockdown viability, ATP luminescence, 48 h; Potency, µM (series often up to 46.1 µM), for inactives: at the highest dose activity, negative = toxicity, hits mostly cytotoxic; actives 2% (n = 360,000);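 note: 0% = DMSO wells and -100% = cell-free medium wells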
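Using the IDH1-knockdown HT-1080 line run in the same batch and compound series as the NT line, viability after 48 h at 37 °C was determined by CellTiter-Glo luminescence and expressed as % activity.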
* marks the source's active call; other numbers are inactive results; i = inactive; ? = inconclusive; · = not tested or not shown. A selection: hits, their analogues and other compounds. The true share with any hit is near 19%. Calls come from the whole dose curve; as a rule, active = well fitted curve in the direction sought with a large enough effect; inconclusive = small, poorly fitted or top-dose-only effect, or another doubt; inactive = no such curve, though single readings can be large; an effect the other way counts as inactive or inconclusive. Unless noted, % is set by controls: 0 for no effect and ±100 for the full control effect; potency is the fitted concentration of half-maximal effect.

SMILES | HT1080-NT tox | TDP1 cell CPT | DT40 TDP1 no CPT | KB-3-1 cytotox | KB-V1 MDR tox | HT1080 IDH1KD tx
Cc1nn(C)c(C)c1CCC(=O)N1CCCC(C(=O)c2cccc(OC(C)C)c2)C1 (centres undefined) | -10.2% | 18.4µM* | ? | ? | i | -4.4%
O=C(c1ccccc1C(=O)N1CCN(c2ccc(F)cc2)CC1)N1CCN(c2ccc(F)cc2)CC1 | -6.9% | ? | 9.2µM* | i | 9.2µM* | -11.2%
CCc1ccccc1NC(c1nnc(-c2cccc(F)c2)o1)c1ccc(F)cc1Cl (centres undefined) | · | -14.0% | -27.0% | i | i | ·
CC[C@@H](C)[C@@H](N)C1=N[C@H](C(=O)N[C@@H](CC(C)C)C(=O)N[C@@H](CCC(=O)O)C(=O)N[C@@H](C(=O)N[C@@H]2CCCCNC(=O)[C@@H](CC(N)=O)NC(=O)[C@@H](CC(=O)O)NC(=O)[C@@H](Cc3cnc[nH]3)NC(=O)[C@@H](Cc3ccccc3)NC(=O)[C@@H]([C@H](C)CC)NC(=O)[C@@H](CCCN)NC2=O)[C@@H](C)CC)CS1 | · | 11.4% | -12.5% | · | · | ·
Cc1nnc(N2CCCC(C(=O)Nc3ccccc3C(F)(F)F)C2)c2nn(-c3ccccc3)c(C)c12 (centres undefined) | · | 18.4µM* | 18.4µM* | i | i | ·
O=[N+]([O-])c1ccccc1S(=O)(=O)N1CCCCC1 | 4.4% | -17.9% | -8.7% | i | i | 7.7%
CCOc1ccccc1NC(=O)C1=C(C)Nc2ncnn2C1c1ccccn1 (centres undefined) | · | -1.1% | 0.2% | i | i | ·
O=C(NCCc1ccccc1)c1cc(-c2ccco2)on1 | ? | 6.31µM* | ? | i | i | -28.9%
O=C(Cn1ncc2c3ccccc3n(Cc3ccccc3)c2c1=O)Nc1ccccc1C(F)(F)F | · | ? | ? | i | i | ·
CCOC(=O)[C@]12CCC=C1N(Cc1cccc3ccccc13)C(=O)[C@H](CC(=O)NCCCN1CCCC1=O)C2 | 16.0% | ? | ? | i | i | -3.7%
COCCN(C(=O)COC(=O)c1ccc2c(c1)OCO2)c1c(N)n(Cc2ccccc2)c(=O)[nH]c1=O | 7.9% | -6.6% | -11.2% | i | i | 6.7%
COc1ccc(CNc2ccc(Cl)cc2)cc1Cn1ccnc1 | -14.8% | ? | 16.4µM* | i | i | -21.8%
COc1ccc(NC(=O)C2(C)CCN2C(=O)CC2CCCC2)cc1OC (centres undefined) | 17.7% | -24.1% | -8.8% | i | ? | ?
Nc1nc(NS(=O)(=O)c2ccc(Cl)cc2)nn1-c1ccccc1 | -5.6% | ? | 0.1% | i | i | 13.7%
CCc1ccccc1NC(=O)C1=CC(c2ccc3c(c2)OCO3)=NS(=O)(=O)N1C | · | ? | -28.6% | i | i | ·
CCCn1c(CN2CCN(C(C)=O)CC2)nc2cc(S(=O)(=O)N(C)C)ccc21 | -3.8% | 0.2% | ? | i | i | -1.4%
NS(=O)(=O)c1ccc(NC(=O)COC(=O)/C(=C/c2cccs2)c2cccs2)cc1 | ? | -11.0% | -9.5% | i | i | ?
c1ccc(-c2csc3ncnc(N4CCN(Cc5ccc6c(c5)OCO6)CC4)c23)cc1 | 8.5% | 16.4µM* | 7.31µM* | ? | ? | 1.1%
O=C(Nc1ccc(Cl)cc1C(=O)Nc1ccc(Br)cn1)c1ccco1 | -15.5% | ? | ? | i | 5.17µM* | ?
CC(C)(Oc1ccc(Br)cc1)C(=O)N1CCc2ccccc21 | 11.2% | 5.3% | ? | i | 20.6µM* | -18.9%
CC1CN(C(=O)c2cccc(S(=O)(=O)N3CCOCC3)c2)CC(C)O1 (centres undefined) | 3.0% | -3.6% | 1.0% | i | i | ?
CCCCCCCCN1C(=O)[C@H](CC(=O)N2CCSCC2)C[C@@]2(C(=O)OC)CC(C)(C)CC=C12 | ? | ? | 16.4µM* | i | ? | ?

Screens: PubChem BioAssay, National Center for Advancing Translational Sciences (NCATS)
